Source: PubChem BioAssay (National Center for Advancing Translational Sciences (NCATS))
This is a sample that favours compounds with a hit; in the whole collection about 19% have one here.
HT1080-NT tox = kills 2HG-producing HT-1080-NT fibrosarcoma cells. AID 686970. Potency, µM (highest dose often 46.1 µM), without a hit: top-dose activity, negative = less viability, usual class: cytotoxic. hit rate 1.6% among 360,000. HT-1080-NT fibrosarcoma viability, CellTiter-Glo ATP luminescence, 48 h;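 further: NT is the 2HG producing partner of a matched IDH1 knockdown line; potency means the concentration at half of the fitted maximal effect; 0% = DMSO-treated cells and -100% = media-only wells without cells; nearly all actives have a fitted effect of over 55% in size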
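Read-out is CellTiter-Glo luminescence after 10 minutes at room temperature, following 48 hours' compound treatment of HT-1080-NT cells (750 cells/well, RPMI, 5% FBS, 37 degrees C).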
DT40 TDP1 no CPT = qHTS for Inhibitors of human tyrosyl-DNA phosphodiesterase 1 (TDP1): qHTS in cells in absence of CPT; DT40 Tdp1-/- hTDP1 cells, no CPT, ATP luminescence, 48 h; Potency, µM (series often up to 46.2 µM), for the others: at the highest dose activity change, negative = growth inhibition, actives largely listed as inhibitors; hit rate 15% among 420,000; AID 686978, 2013; further: potency means the concentration at half of the fitted maximal effect; nearly all actives have a fitted effect of over 55% in size
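Seeded 400 DT40-hTDP1 cells/well (vehicle DMSO, no 20 nM CPT); pinned compounds; ≥48 hr at 37 °C; CellTiter-Glo luminescence as viability measure.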
TDP1 cell CPT = DT40-hTDP1 cell growth loss with CPT; hit rate 12% among 420,000; AID 686979; Potency, µM (doses to about 46.2 µM), for inactives: at the highest dose activity change, negative = growth inhibition, actives largely listed as inhibitors; chicken DT40 Tdp1-/-;hTDP1 cells + 20 nM CPT, ATP luminescence, 48 h; further: potency means the concentration at half of the fitted maximal effect; nearly all actives have a fitted effect of over 55% in size
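Chicken DT40 Tdp1-/- cells stably complemented with human TDP1 were seeded at 400 cells/well in medium containing 20 nM camptothecin, exposed to pin-transferred compounds, and grown at 37 °C for at least 48 hr. Viability was read as ATP luminescence.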
IL-1B inflam inh = inflammasome signaling inhibition, IL-1 beta readout | THP-1 LPS/ATP IL-1B secretion, AlphaLISA, 16 h; active compounds read low | activity change, % at 57.5 µM | hit rate 4.7% among 360,000 | AID 743279; in the data active means activity change below about -50%; inconclusive means mostly about -30% to -49%
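THP-1 cells pretreated 1 hr with compounds (up to 57.5 uM final), then stimulated with LPS (250 ng/mL final) plus ATP (1.25 mM final); secreted IL-1B measured by AlphaLISA after 16 hr, decreased signal indicating inhibition.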
HT1080 IDH1KD tx = kills HT-1080 cells with IDH1 knockdown; HT-1080 IDH1 knockdown viability, ATP luminescence, 48 h; Potency, µM (titrated, usually from 46.1 µM), for the others: top-dose activity, negative = toxicity, most hits filed as cytotoxic; hit rate 2% among 360,000;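 further: potency means the concentration at half of the fitted maximal effect; 0% = DMSO wells and -100% = cell-free medium wells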
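After a 2 h attachment period, IDH1KD HT-1080 cells took pin-transferred compound for 48 h at 37 °C; ATP-based luminescence after 10 min room-temperature reagent incubation reported viability.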
Active calls of the source: *; ? = inconclusive; · = no result given. Unless noted, the call rests on the fitted dose curve; in most records, active means well fitted curve in the direction sought with a large enough effect; inconclusive means small, poorly fitted or top-dose-only effect, or another doubt; inactive means no such curve, though single readings can be large; an effect the other way counts as inactive or inconclusive. Unless noted, on the % scale 0 is the no-effect control and ±100 the full control effect.

SMILES | HT1080-NT tox | DT40 TDP1 no CPT | TDP1 cell CPT | IL-1B inflam inh | HT1080 IDH1KD tx
CCCCC[C@H]1CN(CCc2ccccc2)C(=O)[C@@H]1CC(=O)NCc1ccc(OC)cc1 | -3.9% | 18.4µM* | ? | -78.3* | -3.3%
Cc1ccc(CCNc2ccccc2C)cn1 | 1.5% | -19.0% | -17.2% | -15.5 | -0.5%
COc1cccc(C(=O)N(CN2CCCC2=O)c2ccccc2OC)c1 | -5.8% | -14.9% | -19.4% | 13.6 | 3.6%
CCN1CCN(C(C(=O)NC2CCCCC2)c2cc3ccccc3o2)CC1 (stereo unspecified) | 3.9% | -29.9% | -22.4% | -29.5 | 10.7%
Cc1cccc(-c2nc(CS(=O)CC(=O)NC3CCCCC3)c(C)o2)c1 (stereo unspecified) | -9.6% | -19.9% | -21.4% | -3.1 | -2.0%
CCOc1ccc(C(=O)Nc2ccc(CN3CCOCC3)cc2)cc1Br | ? | ? | ? | ? | -29.7%
CCOc1ccc(S(=O)(=O)N2CCC(C(=O)Nc3ccccc3N3CCCC3)CC2)cc1 | -9.0% | 20.6µM* | ? | ? | 12.7%
COc1ccc(C(=O)c2coc3c2C(=O)C(=O)c2ccccc2-3)cc1 | ? | 4.61µM* | 2.59µM* | 12.6 | ?
Cn1c(SC2=CS(=O)(=O)c3ccccc32)nc2ccccc21 | 18.4µM* | 2.91µM* | 2.31µM* | -119.0* | ?
COc1cc(-c2noc(CN3CCN(c4ccccc4)CC3)n2)cc(OC)c1OC | · | 20.6µM* | ? | · | ·
CCOC(=O)C1CCC(CN(Cc2ccc(Cl)cc2)S(=O)(=O)c2cccc(Cl)c2C)CC1 (stereo unspecified) | · | 18.4µM* | 23.1µM* | · | ·
O=C(Nc1ccc(NC(=O)C2CC2)nc1)c1ccccc1F | 12.7% | -15.2% | 4.6% | 7.2 | 5.7%
CC(C)OCCCN1C(=O)c2[nH]nc(-c3ccccc3O)c2C1c1cccc(OCc2ccccc2)c1 (stereo unspecified) | · | ? | 10.3µM* | · | ·
COc1ccc(Cc2c(-c3ccccc3)nc3c(C)cc(Br)cn23)c(C)c1 | -30.0% | ? | 16.4µM* | 33.8 | ?
O=C(NCc1ccc(F)cc1)c1ccc(CSc2nc3ccncc3n2Cc2ccc(F)cc2)cc1 | · | -96.9% | 23.1µM* | · | ·
Cc1ccc(NC(=O)c2ccc(-n3nncc3-c3ccccc3)cc2)cc1 | · | 15.8µM* | ? | · | ·
Cc1cc(-c2cc(NC=O)c3ncc(-c4cccc(C(=O)NCCN(C)C)c4)n3c2)cc(C)c1O | 25.9µM* | ? | ? | -3.0 | 25.9µM*
Cc1oc2ccc(NS(=O)(=O)c3ccc(C(C)(C)C)cc3)cc2c1C(=O)Nc1ccccc1 | -15.6% | 18.4µM* | ? | ? | -25.4%
O=Cc1ccc(N2CCCC2)c([N+](=O)[O-])c1 | -2.9% | -22.9% | -7.4% | -0.4 | -8.1%
Cc1ccc(C)c(S(=O)(=O)N2CCN(C(=O)C3CCN(c4ncnc5sc(C)c(C)c45)CC3)CC2)c1 | 5.3% | 10.3µM* | 14.6µM* | ? | -9.9%
O=C(CSc1nnc(-c2ccncc2)n1Cc1ccccc1)NC1CCCc2ccccc21 (stereo unspecified) | 3.0% | ? | -30.4% | -20.9 | 18.6%
COc1cccc(OCC(=O)N2CCC3(CC2)CC(=O)c2ccccc2O3)c1 | -2.5% | ? | ? | -11.5 | 2.1%
CS(=O)(=O)c1ccc(C(=O)OCC(=O)NC(=O)C2CCCCC2)cc1[N+](=O)[O-] | ? | ? | 9.2µM* | -60.3* | ?
COc1cccc(NS(=O)(=O)c2ccc(-c3cc(C)no3)s2)c1 | · | 23.1µM* | ? | · | ·
CC(=O)c1sc(NC(=O)CCc2ccccc2)nc1C | 0.9% | ? | -25.0% | 21.3 | -18.4%
SMILES | HT1080-NT tox | DT40 TDP1 no CPT | TDP1 cell CPT | IL-1B inflam inh | HT1080 IDH1KD tx
COc1ccc(NC(=S)N2CCCC2)c(OC)c1 | 14.4% | -14.2% | -18.2% | 3.3 | 5.0%
COc1ccc(-c2cn3c(n2)sc2cc(C(=O)NC4CCCCC4)ccc23)cc1 | · | -23.8% | ? | · | ·
CC(C(=O)NCc1cccc(Br)c1)n1ncn2cccc2c1=O (stereo unspecified) | · | 1.6% | -13.0% | · | ·
COc1ccc(-c2nnc(SCC(=O)Oc3cc(C)ccc3C)o2)cc1 | · | -1.7% | 14.2% | · | ·
CCOC(=O)C1CCCN(C(=O)c2cc(CN3C(=O)c4ccccc4C3=O)ccc2OC)C1 (stereo unspecified) | -7.6% | ? | -23.0% | -5.9 | -10.6%
Fc1ccc(Nc2ccnc(-c3ccoc3)n2)cc1 | · | -4.1% | -22.3% | · | ·
Cc1cc(C(=O)N2CCN(c3ccccc3)CC2)c2c(C)nn(-c3cccc(F)c3)c2n1 | · | 16.4µM* | ? | · | ·
COc1ccc(/C=c2\s/c(=C\C(=O)C(C)(C)C)[nH]c2=O)cc1O | 2.1% | ? | 14.6µM* | ? | -12.9%
CCc1nc2c(OCC=C(C)C)cccn2c1N(C)C(=O)c1ccccc1F | ? | 0.82µM* | 0.731µM* | -69.4* | ?
COc1ccccc1NC(=O)NC1(C)CCS(=O)(=O)C1 (stereo unspecified) | 2.7% | -9.3% | 0.5% | 13.6 | 10.0%
Cc1cc2c(NCCc3ccccc3)ncnc2s1 | -23.5% | 1.03µM* | 1.64µM* | -70.3* | ?
C=CCOc1ccccc1CNc1cccc(F)c1 | 0.9% | -27.9% | ? | -5.2 | 0.2%
Cc1ccn2c(NC3CCCCC3)c(C(C)C)nc2c1 | 1.7% | -14.1% | -21.5% | -2.2 | 2.3%
O=c1ccc2nc3ccccc3sc-2c1 | ? | 1.46µM* | 0.651µM* | -102.5* | ?
O=C(/C=C/c1ccccc1)CC(O)(c1ccccc1)C(F)(F)F (stereo unspecified) | 12.6µM* | 11.2µM* | 16.4µM* | -99.4* | 10µM*
COc1ccc2sc(-c3ccc(N(C)C)cc3)c(C#CC(C)(C)O)c2c1 | ? | 8.2µM* | 8.2µM* | 16.6 | ?
NC(=O)c1ncn([C@@H]2O[C@H](CO)[C@@H](O)[C@H]2O)c1O | 20.3% | -17.2% | 0.5% | 10.4 | 16.1%
